Assay results: PubChem BioAssay AID1117358 (Southern Research Institute, 2015)
About 160 (7%) of roughly 2,300 compounds were called active. Only a sample is shown. Results with a measured potency or affinity are listed apart. A number with no mark means an inactive call. The rule behind the calls is not given here.

Test: Vero cell cytotoxicity, dose response, cytotoxicity control for Vif-APOBEC3G degradation inhibitor project, Vero cells (AID 1117358)
Details: CellTiter-Glo ATP luminescence, 72 h; series mostly up to 40 µM; viability: at the top concentration

Going from `CC(=O)C1=C(O)C(=O)N(Cc2ccco2)C1c1ccc(F)cc1` (configuration not stated) to `O=C(O)c1ccc(S(=O)(=O)c2ccc3c(c2)C(=O)N(Cc2ccco2)C3=O)cc1`, the “viability” value rises from 98.9% to 101%.

Going from `COc1ccc(N2C(=O)C3CCCN3C2c2ccc(C)cc2)cc1` (configuration not stated) to `CCOc1ccc(Cl)cc1S(=O)(=O)N1CCN(c2ccc(F)cc2)CC1`, the “viability” value falls from 97.8% to 87.1%.

Compared with `Cc1[nH]c2ccccc2c1C(=O)CN1CCC(C(N)=O)(N2CCCCC2)CC1`, `Cc1[nH]c2ccccc2c1C(=O)Cn1c(=O)oc2ccccc21` is lower in “viability” value: 95% for the first, 94.9% for the second.

Going from `Cc1nn(Cc2ccccc2)c(C)c1NC(=O)Cn1nc([N+](=O)[O-])c(Cl)c1C` to `Cc1nn(Cc2ccc(Cl)cc2)c(C)c1NC(=O)c1cc(-c2ccc3c(c2)OCO3)on1`, the “viability” value falls from 101% to 83.2%.

Going from `CC1(C)Oc2ccc(C(=O)NC3CCCC3)cc2N(CC(=O)NC2CCCC2)C1=O` to `CCN1C(=O)c2ccccc2S(=O)c2ccc(C(=O)NC3CC3)cc21` (configuration not stated), the “viability” value falls from 99.9% to 97.5%.

Going from `CCOc1ccc(N(CC(=O)NC(C)(C)C)S(=O)(=O)c2c(C)noc2C)cc1` to `CCC(Cc1ccccc1)NC(=O)C1CCN(S(=O)(=O)c2c(C)noc2C)CC1` (configuration not stated), the “viability” value rises from 96.2% to 104%.

Going from `Cn1nnnc1SCC(=O)NCc1ccco1` to `COc1ccc(CSc2nnnn2C)cc1F`, the “viability” value falls from 102% to 94.5%.

Going from `CN(C)S(=O)(=O)N1CCC(CCCC2CCN(S(=O)(=O)N(C)C)CC2)CC1` to `CC1CCN(C(=O)CCc2nc3cc(S(=O)(=O)N(C)C)ccc3n2C)CC1`, the “viability” value falls from 108% to 96%.

Going from `Cc1ccc(NC(=O)COc2ccccc2C(=O)Nc2ccccc2)cc1Cl` to `COc1ccccc1C(=O)Nc1ccc(S(=O)(=O)Nc2cc(C)nc(C)n2)cc1`, the “viability” value rises from 85.8% to 96.3%.

Compared with `O=C(C/C=N/OCc1c(Cl)cccc1Cl)c1ccc(Cl)cc1`, `O=C(Oc1cccnc1)c1ccc(Cl)cc1` is higher in “viability” value: 93.4% for the first, 94.4% for the second.

Compared with `Cc1cc(C)cc(NCc2cc3c(cc2[N+](=O)[O-])OCO3)c1`, `Cc1cc(C)cc(Nc2ccc(C(=O)O)cc2N)c1` is higher in “viability” value: 85.9% for the first, 105% for the second.

First: O=C(Oc1ccccc1)c1cccc2cccnc12
Second: COc1ccc(S(=O)(=O)N(CC(=O)O)c2ccccn2)cc1
The “viability” value of the first is lower: 82.5% for the first, 99.8% for the second.

Going from `CC(C)c1ccc(NC(=O)C(c2ccccc2)N2CCC3(CC2)OCCO3)cc1` (configuration not stated) to `CC(NC(=O)c1cccs1)C(c1cccs1)N1CCN(Cc2ccccc2)CC1` (configuration not stated), the “viability” value falls from 104% to 103%.

Compared with `Oc1cccc(/C=N/c2c(-c3ccco3)nc3ccccn23)c1`, `CC(=O)c1ccc(NC(=O)c2ccc3nc(-c4ccco4)c(-c4ccco4)nc3c2)cc1` is lower in “viability” value: 95.3% for the first, 89.9% for the second.

Compared with `CCC(c1nnnn1C(C)(C)CC)N(CCCO)Cc1cc2cc(C)cc(C)c2[nH]c1=O` (configuration not stated), `Cc1ccc2cc(CN(Cc3nnnn3Cc3ccco3)CC3CCCO3)c(=O)[nH]c2c1C` (configuration not stated) is higher in “viability” value: 94.8% for the first, 101% for the second.

Going from `Cc1cccc(-n2c(Cc3cc(=O)[nH]c(=O)[nH]3)nnc2SCC(=O)NCC2CCCO2)c1` (configuration not stated) to `O=C(Cc1cc(=O)[nH]c(=O)[nH]1)NCC1CCCO1` (configuration not stated), the “viability” value rises from 94.2% to 98.5%.

Going from `CCOC(=O)c1c(NC(=O)c2cc(CC(C)C)on2)sc(C(C)=O)c1C` to `CCOC(=O)c1c(-c2cccs2)csc1NC(=O)CC(C)C`, the “viability” value falls from 100% to 95.5%.

First: N#CC1=C(Nc2ccccc2)SC=C(c2ccc(Br)cc2)N=C1N1CCOCC1
Second: O=S(=O)(c1ccc(OCc2nc3ccccc3s2)c(Cl)c1)N1CCOCC1
The “viability” value of the first is lower: 91.6% for the first, 98.5% for the second.

Compared with `Cc1nc2ccc(S(=O)(=O)N(C)CC(=O)N3CCc4ccccc43)cc2s1`, `Cc1nnc(NC(=O)c2ccc(S(=O)(=O)N(C)Cc3ccccc3)cc2)o1` is lower in “viability” value: 100% for the first, 96.7% for the second.

Compared with `COc1cccc(-c2nnc(SCC(=O)N3CCOCC3)o2)c1`, `CCc1cc2cc(C)cc(C)c2nc1SCC(=O)N1CCN(C(=O)c2ccco2)CC1` is lower in “viability” value: 102% for the first, 99.1% for the second.

Compared with `CCOc1ccc(C2=[N+]([O-])C(C)(C)N(O)C2(C)C)cc1`, `CCOc1ccc(-n2c(=O)c3c(C)c(C)sc3n(CC(=O)NCc3ccco3)c2=O)cc1` is higher in “viability” value: 93.6% for the first, 98.6% for the second.

First: CC1=CC(C)(C)Nc2ccc(OC(=O)CN3C(=O)c4cccc5cccc(c45)C3=O)cc21
Second: Cc1cc(C(=O)Nc2c(C)cccc2C)n(-c2ccccc2)n1
The “viability” value of the first is lower: 96.7% for the first, 106% for the second.

First: Cc1ccc(-c2ccc(CCC(=O)O)n2NC(N)=S)cc1
Second: C/C(=N\OC(=O)c1ccc(F)cc1)c1sc(-c2ccccc2)nc1C
The “viability” value of the first is lower: 93.1% for the first, 95.6% for the second.

Compared with `Cc1cc(-c2[nH]nc3c2C(c2cccc(O)c2)C(C#N)=C(N)O3)c(C)s1` (configuration not stated), `Cc1cccc(C)c1NS(=O)(=O)c1c(C)[nH]c(=O)[nH]c1=O` is lower in “viability” value: 96.6% for the first, 95% for the second.

Going from `CCC(C)C(NC(=O)[C@@H](NC(=O)c1ccccc1F)C(C)C)C(=O)OC` (some centres not stated) to `CCOC(=O)c1c(C)[nH]c(C(=O)OCC(=O)N2c3ccccc3CC2C)c1C` (configuration not stated), the “viability” value falls from 105% to 92%.

Compared with `C=CCNc1nc2ccccc2nc1NS(=O)(=O)c1cccs1`, `Nn1c(SCC(=O)NC2CCCc3ccccc32)nnc1-c1cccs1` (configuration not stated) is higher in “viability” value: 92.6% for the first, 109% for the second.

Compared with `COc1ccc(C(=O)NCc2cn3cccc(C)c3n2)cc1OC`, `COc1ccc(C(=O)NCc2cccnc2)cc1OC` is lower in “viability” value: 98% for the first, 96.7% for the second.

First: CCOC(=O)C(NC(=O)NC1CCCCC1)(c1ccccc1)C(F)(F)F (configuration not stated)
Second: S=C(Nc1cccc(Cl)c1)NC1CCCCC1
The “viability” value of the first is higher: 101% for the first, 98.6% for the second.

Going from `CCCNC(=S)NC1CCCC1` to `COCc1nnc(NC(=O)c2ccc(S(=O)(=O)N(C)C3CCCCC3)cc2)o1`, the “viability” value rises from 96.3% to 99.6%.

Going from `COc1cc(C(=O)Nc2ccc(S(=O)(=O)NC(C)C)cc2)cc(OC)c1OC` to `COC(=O)c1ccc(C)c(NS(=O)(=O)c2ccc(NC(C)=O)cc2)c1`, the “viability” value falls from 91% to 89.2%.

First: COc1cc(NC(=O)c2cc3nc(C)cc(C)n3n2)c(OC)cc1Cl
Second: COc1cc(NC(=O)c2nnn(Cc3ccc(SC)cc3)c2N)cc(OC)c1
The “viability” value of the first is higher: 95.1% for the first, 82.5% for the second.

Compared with `NC(=O)C[C@@H]1N[C@]2(C(=O)Nc3ccccc32)[C@@H]2C(=O)N(c3cc(C(F)(F)F)ccc3Cl)C(=O)[C@H]12`, `CCOc1cc(C2NC(=O)NC(O)(C(F)(F)F)C2C(=O)c2ccccc2)ccc1OC` (configuration not stated) is higher in “viability” value: 99.7% for the first, 101% for the second.

Compared with `COc1cc(C(=O)OCCN2CCCCC2)ccc1O`, `CC(C)(C)NC(=O)COC(=O)c1cc(S(=O)(=O)N2CCCCC2)ccc1N1CCOCC1` is lower in “viability” value: 101% for the first, 92.4% for the second.

Compared with `CCN(CC)C(=O)CSCC(=O)Nc1ccccc1`, `O=C(CSc1nncs1)NC(=O)NCc1ccccc1` is higher in “viability” value: 90.6% for the first, 91.5% for the second.

First: CC(C)(C)OC(=O)N1CCCC1C(=O)N1CCc2ccccc21 (configuration not stated)
Second: COc1ccc(C(=O)N2CCCN(C)CC2)cc1S(=O)(=O)N1CCCc2ccccc21
The “viability” value of the first is higher: 107% for the first, 90.5% for the second.

First: CCOC(=O)CSc1nnc(CNC(=O)c2cccs2)n1CCc1ccccc1
Second: O=C(NCc1ccccn1)c1ccc(Cn2cc(Br)cn2)o1
The “viability” value of the first is higher: 103% for the first, 98.8% for the second.

Going from `CCN1CCc2c(C#N)c(NCc3ccccc3)nc(N(CC)CC)c2C1` to `Oc1c(C(c2ccccc2)N2CCN(Cc3ccccc3)CC2)sc2ncnn12` (configuration not stated), the “viability” value falls from 98.3% to 97.7%.

Going from `O=C(NCc1ccncc1)c1ccc(Cn2cc(C(F)(F)F)ccc2=O)cc1` to `O=C(Nc1ccccc1F)c1ccc(S(=O)(=O)NCC2CCCO2)cc1` (configuration not stated), the “viability” value falls from 97.2% to 93.5%.

First: CCNc1nc(OCCNS(=O)(=O)c2cc(C)ccc2C)nc(N(C)C)n1
Second: CCOC(=O)C1CCN(S(=O)(=O)c2cccc(-c3cn4cccnc4n3)c2)CC1
The “viability” value of the first is lower: 82.2% for the first, 99% for the second.

First: CC1Cc2ccccc2N1C(=O)C1CCN(S(=O)(=O)Cc2ccccc2)CC1 (configuration not stated)
Second: O=C(c1ccc2c(c1)OCCO2)C1CCN(C(=O)c2ccc(F)cc2)CC1
The “viability” value of the first is lower: 94.6% for the first, 111% for the second.

First: O=C(Nc1ccc2nc(-c3ccco3)c(-c3ccco3)nc2c1)N1CCCCCC1
Second: O=C(CN1C(=O)NC2(CCCCCCC2)C1=O)NCc1cccs1
The “viability” value of the first is higher: 105% for the first, 99.7% for the second.

Going from `O=C(O)CCN1CCOCC1` to `CCOC(=O)c1cc2sc(C)cc2n1CC(=O)N1CCN(C(=O)c2ccco2)CC1`, the “viability” value falls from 99.2% to 94%.

Going from `COCC(=O)Nc1sc2c(c1C(=O)OC)C(C(=O)OC)CC2` (configuration not stated) to `COC(=O)Nc1sc2c(c1C(=O)NCc1ccco1)CCCC2`, the “viability” value rises from 102% to 104%.

With `CN(C)c1ccc(/C=N\NC(=O)c2csnn2)cc1` the “viability” value was 92.2%.
